Source: PubChem BioAssay AID1159580 (chemical genetic matrix, 2015)
Where “and” joins values, the source holds several entries; their conditions need not be identical. Identical values can stand only once. Screen size: about 5,500 compounds; about 2,000 (36%) were called active. Inconclusive results (about 18%) are left out. No stated cut-off is given here; in the data, active means normalized growth mostly below about 0.91 (no sharp cut-off); inconclusive means no clear call, values can overlap the other calls; inactive means mostly above about 0.92. Some of the results follow.

Assay: chemical genetic growth profiling, strain panel (AID 1159580);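 further: tested at 20 µM; growth read once vehicle control cultures reached saturation at 30 °C; 1 = growth at the plate median or of vehicle wells; lower values mean less growth of the strain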
Details: S. cerevisiae deletion strains, growth OD

Measured: normalized growth

O=C(/C=C/c1ccc(O)c(O)c1)O[C@@H]1C[C@](O)(C(=O)O)C[C@@H](O)[C@H]1O
inactive: locus YAL021C, strain ccr4, active compounds read low 1.05 | locus YAL026C, strain drs2, active compounds read low 0.979 | locus YAL030W, strain snc1, active compounds read low 0.983 | locus YBL061C, strain skt5, active compounds read low 0.992 | locus YBR009C, strain hhf1, active compounds read low 0.994 | locus YBR021W, strain FUR4, active compounds read low 0.992 | locus YBR023C, strain chs3, active compounds read low 1.03 | locus YBR171W, strain sec66, active compounds read low 0.95 | locus YBR229C, strain ROT2, active compounds read low 0.997 | locus YBR231C, strain swc5, active compounds read low 0.956 | locus YBR279W, strain paf1, active compounds read low 0.988 | locus YCL011C, strain gbp2, active compounds read low 0.985 | locus YCL016C, strain dcc1, active compounds read low 1.02 | locus YCL029C, strain bik1, active compounds read low 1.02 | locus YCL061C, strain MRC1, active compounds read low 1 | locus YCL069W, strain vba3, active compounds read low 0.964 | locus YCR088W, strain abp1, active compounds read low 0.968 | locus YDL005C, strain med2, active compounds read low 0.966 | locus YDL035C, strain GPR1, active compounds read low 0.984 | locus YDL040C, strain nat1, active compounds read low 0.98 | locus YDL074C, strain BRE1, active compounds read low 1.04 | locus YDL101C, strain DUN1, active compounds read low 1.02 | locus YDL185W, strain tfp1, active compounds read low 1.01 | locus YDL192W, strain arf1, active compounds read low 1 | locus YDR001C, strain nth1, active compounds read low 0.98 | locus YDR069C, strain doa4, active compounds read low 0.97 | locus YDR101C, strain arx1, active compounds read low 1.02 | locus YDR137W, strain rgp1, active compounds read low 0.98 | locus YDR150W, strain NUM1, active compounds read low 1.01 | locus YDR159W, strain sac3, active compounds read low 0.915 | locus YDR162C, strain NBP2, active compounds read low 1.01 | locus YDR195W, strain ref2 0.942 | locus YDR297W, strain sur2, active compounds read low 0.99 | locus YDR318W, strain mcm21, active compounds read low 1.01 | locus YDR334W, strain swr1, active compounds read low 0.974 | locus YDR335W, strain msn5, active compounds read low 0.973 | locus YDR388W, active compounds read low 1.01 | locus YDR392W, strain spt3, active compounds read low 0.997 | locus YDR502C, strain sam2, active compounds read low 1.02 | locus YEL003W, strain gim4, active compounds read low 0.976 | locus YEL037C, strain rad23, active compounds read low 0.973 | locus YEL061C, strain CIN8 (second series), active compounds read low 0.965 | locus YEL061C, strain CIN8, active compounds read low 1.01 | locus YER015W, strain faa2, active compounds read low 0.988 | locus YER016W, strain bim1, active compounds read low 0.968 | locus YER110C, active compounds read low 1.02 | locus YER111C, strain swi4, active compounds read low 0.976 | locus YER155C, strain BEM2 (second series), active compounds read low 0.993 | locus YER155C, strain BEM2, active compounds read low 1.01 | locus YER167W, strain BCK2, active compounds read low 1.01 | locus YFR010W, strain ubp6, active compounds read low 0.972 | locus YGL078C, strain dbp3, active compounds read low 1.01 | locus YGL086W, strain mad1, active compounds read low 1.02 | locus YGL167C, strain pmr1, active compounds read low 0.971 | locus YGL173C, strain kem1, active compounds read low 0.959 | locus YGL227W, strain vid30, active compounds read low 0.975 | locus YGL240W, strain doc1, active compounds read low 0.962 | locus YGL248W, strain PDE1, active compounds read low 1.01 | locus YGL253W, strain hxk2, active compounds read low 0.949 | locus YGR078C, strain PAC10, active compounds read low 1.03 | locus YGR135W, strain pre9, active compounds read low 0.997 | locus YGR252W, strain gcn5, active compounds read low 0.97 | locus YHR013C, strain ard1, active compounds read low 0.997 | locus YHR027C, strain rpn1, active compounds read low 0.985 | locus YHR030C, strain SLT2, active compounds read low 1.01 | locus YHR079C, strain IRE1 (second series), active compounds read low 1.01 | locus YHR079C, strain IRE1, active compounds read low 1 | locus YHR094C, strain hxt1, active compounds read low 1.02 | locus YHR129C, strain ARP1, active compounds read low 1 | locus YHR142W, strain chs7, active compounds read low 0.975 | locus YHR200W, strain rpn10, active compounds read low 1.02 | locus YIL066C, strain RNR3, active compounds read low 0.981 | locus YIL073C, strain SPO22, active compounds read low 1.02 | locus YIL125W, strain kgd1, active compounds read low 1.02 | locus YIR030C, strain dcg1, active compounds read low 1.01 | locus YJL092W, strain hpr5, active compounds read low 0.969 | locus YJL095W, strain BCK1 (second series), active compounds read low 0.953 | locus YJL095W, strain BCK1, active compounds read low 1.04 and 1.02 | locus YJL115W, strain asf1, active compounds read low 0.992 | locus YJL129C, strain trk1, active compounds read low 0.966 | locus YJL134W, strain LCB3, active compounds read low 1.01 | locus YJL154C, strain vps35, active compounds read low 0.976 | locus YJL164C, strain tpk1, active compounds read low 1.01 | locus YJL166W, strain qcr8, active compounds read low 0.974 | locus YJL168C, strain set2, active compounds read low 1 | locus YJL187C, strain SWE1 (second series), active compounds read low 1.03 | locus YJR043C, strain POL32, active compounds read low 1.01 | locus YJR066W, strain TOR1, active compounds read low 0.947 | locus YJR075W, strain HOC1, active compounds read low 1.04
